7 molecules from PubChem BioAssay (Tox21) can be followed below.

The structures appear in SMILES notation. Several values for one entry are separate records, joined by “and”; a condition that tells them apart may be missing. Equal values may be shown once. Results filed as inconclusive are left out. A structure can be active in one record and inactive in another. Activity calls are given as the source filed them. Unless noted, calls come from the whole dose curve; as a rule, active = well fitted curve in the direction sought with a large enough effect in the repeat runs; inconclusive = weak or mixed curves; inactive = no such curve, though single readings can be large; an effect the other way counts as inactive or inconclusive.

Experiment [1] is described as follows: qHTS assay to identify small molecule agonists of the hypoxia (HIF-1) signaling pathway - cell viability counter screen (AID 1224844; calls by dose curve; note: nearly all actives have a fitted effect of over 50% in size). The method, boiled down:
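HRE-bla ME-180 cells, 2,000/well in 0.5% dialyzed FBS medium, treated 17 h at 37C with compounds. Viability read in the same wells as the bla reporter, by CellTiter-Glo luminescence after 30 min at room temperature.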

Experiment [2] can be described thus: qHTS assay to identify small molecule agonists of H2AX (AID 1224845; active = well fitted activation curve with a large enough effect in the signal ratio in the repeat runs, not every such curve was filed as active; the % refers to the signal ratio). In a few lines:
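Wild-type CHO-K1 cells, plated overnight, exposed 3hr at 37C to 15 concentrations (0.76% DMSO final). Lysed, then HTRF anti-pH2AX (S139) cryptate and anti-H2AX-d2 antibodies, 24 hr room temperature; 665/620 nm emission read.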
A general note: In qHTS, concentration-response curves come from the screen itself.

The nature of experiment [3]: qHTS assay to identify small molecule agonists of the hypoxia (HIF-1) signaling pathway (AID 1224846; active = well fitted activation curve with a large enough effect in the signal ratio in the repeat runs, not every such curve was filed as active; the % refers to the signal ratio). In a few lines: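 HRE-bla ME-180 beta-lactamase reporter cells in medium with 0.5% dialyzed FBS, pre-incubated 5 h then exposed to compounds 17 h at 37C, 5% CO2; reporter induction read with CCF4-AM FRET substrate.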
Experiment [4] can be described thus: qHTS assay to identify small molecule agonists of H2AX - cell viability counter screen (AID 1224847; calls by dose curve; note: top concentration of the series differs between compounds; nearly all actives have a fitted effect of over 30% in size). The method, boiled down: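 Viability of CHO-K1 (wild type) cells after 3 hr compound exposure was measured by CellTiter-Glo luminescence.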
Experiment [5] can be described thus: qHTS RealTime-Glo MT Cell Viability Assay in HepG2 cells - 24 hour (AID 1224867). Note: nearly all actives have a fitted effect of over 50% in size. In a few lines: (§1)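 Cells + NanoLuc/prosubstrate dispensed (600 cells/well) → 5 h at 37 C/5% CO2 → compounds in DMSO transferred → 40 h incubation at 37 C, luminescence read at 0, 8, 16, 24, 32, 40 h.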
Experiment [6] in a line: qHTS RealTime-Glo MT Cell Viability Assay in HEK293 cells - 32 hour (AID 1224868). Note: top concentration of the series differs between compounds; nearly all actives have a fitted effect of over 50% in size. The method, boiled down:
(§2)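 Tox21 10K qHTS, HEK293, 600 cells/well, RealTime-Glo reagent co-dispensed with cells; 5 h preincubation, compound by pintool, 37 C, luminescence at 0–40 h.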

The nature of experiment [7]: A CellTox Green Cytotoxicity Assay to monitor cytotoxicity in HEK293 cells - 0 hour (AID 1224869). Note: nearly all actives have a fitted effect of over 50% in size. In a few lines: (§3)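 HEK293 cells, 600/well, were preincubated 5 hours and then exposed to compounds at 37 C for up to 40 hours. A cell-impermeant cyanine dye staining dead-cell DNA was read by fluorescence at 0, 8, 16, 24, 32 and 40 h time points.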
Experiment [8] can be described thus: qHTS RealTime-Glo MT Cell Viability Assay in HepG2 cells - 40 hour (AID 1224870). Note: nearly all actives have a fitted effect of over 50% in size. The method, boiled down:
(§4)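 HepG2 cells (600/well) mixed with RealTime-Glo MT reagent, settled 5 h at 37 C/5% CO2 before compound addition. Nonlytic NanoLuc luminescence from viable-cell prosubstrate reduction read repeatedly during 40 h treatment at 37 C.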

Experiment [9] in a line: qHTS RealTime-Glo MT Cell Viability Assay in HEK293 cells - 16 hour (AID 1224872). The method, boiled down:
as §2

Experiment [10] can be described thus: qHTS RealTime-Glo MT Cell Viability Assay in HepG2 cells - 8 hour (AID 1224873). Note: nearly all actives have a fitted effect of over 55% in size. The method, boiled down: as §4
Experiment [11] in a line: qHTS RealTime-Glo MT Cell Viability Assay in HEK293 cells - 40 hour (AID 1224874). Note: nearly all actives have a fitted effect of over 50% in size. The settings on record: RealTime-Glo luminescence; max response: stronger effect = lower value. The method, boiled down:
(§5)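 600 cells/well were plated with the nonlytic NanoLuc/prosubstrate reagent, pre-incubated 5 h, then given 23 nL of compound in DMSO. Incubation at 37 C for 40 h, with luminescence from viable-cell-reduced substrate read repeatedly from 0 h.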

Experiment [12] is described as follows: A CellTox Green Cytotoxicity Assay to monitor cytotoxicity in HEK293 cells - 24 hour (AID 1224875). Note: nearly all actives have a fitted effect of over 45% in size. In a few lines: as §3
Experiment [13] can be described thus: A CellTox Green Cytotoxicity Assay to monitor cytotoxicity in HepG2 cells - 16 hour (AID 1224876). Note: nearly all actives have a fitted effect of over 45% in size. In a few lines: (§6)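 HepG2 cells, 600/well, preincubated 5 h with CellTox Green dye, then exposed to Tox21 compounds in DMSO at 37 C for up to 40 h. Dead-cell DNA fluorescence read at the indicated time point.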
Experiment [14] is described as follows: qHTS RealTime-Glo MT Cell Viability Assay in HepG2 cells - 32 hour (AID 1224877). Note: nearly all actives have a fitted effect of over 55% in size. The method, boiled down:
as §1

A short description of experiment [15]: A CellTox Green Cytotoxicity Assay to monitor cytotoxicity in HepG2 cells - 24 hour (AID 1224878). Note: nearly all actives have a fitted effect of over 45% in size. In a few lines: as §6
A short description of experiment [16]: A CellTox Green Cytotoxicity Assay to monitor cytotoxicity in HepG2 cells - 40 hour (AID 1224879). Note: nearly all actives have a fitted effect of over 40% in size. In a few lines: as §6
Experiment [17] can be described thus: qHTS RealTime-Glo MT Cell Viability Assay in HEK293 cells - 0 hour (AID 1224880). Note: top concentration of the series differs between compounds; nearly all actives have a fitted effect of over 45% in size. The method, boiled down:
as §5

Experiment [18] in a line: A CellTox Green Cytotoxicity Assay to monitor cytotoxicity in HEK293 cells - 40 hour (AID 1224871). Note: nearly all actives have a fitted effect of over 45% in size. Note: potency is the fitted concentration of half-maximal effect. The method, boiled down:
as §3

A short description of experiment [19]: qHTS assay to identify small molecule antagonists of the estrogen related receptor (ERR) signaling pathway from Tox21 library (AID 1224848). Note: nearly all actives have a fitted effect of over 50% in size. In a few lines: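 ERR reporter cell line (from NTP) seeded 2,000 cells/well, rested 6 h at 37 C/5% CO2, then pin-dosed with compounds in DMSO. After 18 h at 37 C, ONE-Glo added; luminescence read after 30 min at room temperature.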

Experiment [20] in a line: qHTS assay to identify small molecule agonists of the estrogen related receptor (ERR) signaling pathway from Tox21 library (AID 1224849; calls by dose curve; note: nearly all actives have a fitted effect of over 15% in size). The settings on record: ERR reporter cell line, ONE-Glo luciferase, 18 h; at 92.4 µM (top of the series). The method, boiled down:
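ERR reporter cells (NTP line) pre-incubated 6 hours at 37 C, then exposed to compounds for 18 hours at 37 C. ONE-Glo luciferase luminescence was read after 30 minutes at room temperature.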
% is set by controls: 0 for no effect and ±100 for the full control effect.

For the molecule `CCC(=O)O[C@@H]1C=C2CCC3C(CCC4(C)C3CC[C@@H]4OC(=O)CC)C2CC1` (stereo not given in full), the Potency entry in [1], in experiment [2], in experiment [4], in experiment [5], in experiment [6] and in [7] was “inactive” in each case. In addition, the Potency entry in experiment [8], in experiment [9], in experiment [10], in experiment [12], in experiment [13] and in experiment [14] was “inactive” in each case. The Potency entry in experiment [15] and in experiment [16] was “inactive” throughout. Moreover, the outcome in experiment [3] and in [17] was inactive. The max response in experiment [11] is -21.1% (inactive).
For the molecule `O=S(=O)(Cl)Cl`, the Potency result in experiment [1], in [2], in [4], in [5], in [8] and in [9] was “inactive” in each case. Moreover, the Potency entry in [10], in [12], in experiment [13], in experiment [14] and in experiment [15] was “inactive” throughout. Further, the outcome in experiment [3] and in experiment [17] was inactive. In experiment [11], the max response is 15.4% (inactive).
`Nc1cccc2ccccc12`: the Potency result in experiment [1], in [2], in [4], in experiment [5], in experiment [6] and in experiment [8] was “inactive” in each case. Further, the Potency result in [18], in experiment [9], in [10], in experiment [12], in experiment [13] and in [14] was “inactive” each time. Besides, the Potency entry in experiment [15] and in experiment [16] was “inactive” each time. Besides, the outcome in experiment [3] and in experiment [17] was inactive. Further, the max response in experiment [11] was -9.7% (inactive) and -1.99% (inactive).
For `CC(C)c1ccc(NC(=O)N(C)C)cc1`, the Potency entry in experiment [1], in [2], in experiment [19], in experiment [6], in experiment [7] and in experiment [8] was “inactive” throughout. In addition, the Potency result in experiment [18], in experiment [9], in [10], in experiment [12], in experiment [13] and in experiment [14] was “inactive” in each case. The Potency result in [15] and in experiment [16] was “inactive” throughout. The call in experiment [3] and in experiment [17] was inactive. Also, in [20], the activity change, positive = activation was 33.4% (active). Further, in [11], the max response is 3.89% (inactive).
Consider `c1ccc2c(c1)-c1cccc3cccc-2c13`, for which the Potency result in [1], in experiment [2], in experiment [5], in experiment [6], in experiment [7] and in experiment [8] was “inactive” each time. Also, the Potency entry in experiment [9], in experiment [10], in experiment [12], in experiment [13], in [14] and in [15] was “inactive” throughout. Further, the Potency result in experiment [16] is “inactive”. In addition, the call in experiment [3] and in [17] was inactive. For the same molecule, the Potency result in experiment [18] was “inactive and 43.6 µM (active)”. Besides, in experiment [11], the max response is -7% (inactive) and -12.1% (inactive).
In the case of `CC(CC(C(N)=O)(c1ccccc1)c1ccccc1)N(C)C` (stereo not given), the Potency entry in experiment [1], in experiment [2], in experiment [4], in experiment [5], in experiment [6] and in experiment [7] was “inactive” throughout. For the same molecule, the Potency entry in experiment [8], in [9], in [10], in experiment [13], in experiment [14] and in experiment [15] was “inactive” each time. In addition, the call in [3] and in experiment [17] was inactive. For the same molecule, the max response in [11] is 3.65% (inactive).
As for `CCOC(=O)NC(O)C(Cl)(Cl)Cl` (stereo not given), the Potency entry in experiment [1], in experiment [2], in experiment [4], in [5], in [6] and in [7] was “inactive” in each case. The Potency result in experiment [8], in [18], in experiment [9], in [10], in [13] and in experiment [14] was “inactive” throughout. Further, the Potency entry in [15] and in experiment [16] was “inactive” throughout. The outcome in experiment [3] and in experiment [17] was inactive. Also, the max response in experiment [11] is 7.58% (inactive).
